Only some compounds are listed: those with a hit (about 28% of all), similar ones and a draw of the others.
Mac1 fbg inh: CD11b/CD18-fibrinogen binding inhibition | inhibition, % at 10 µM | actives 0.54% (n = 93,000) | K562 CD11b/CD18 adhesion to fibrinogen, ATPlite luminescence; Mn2+ added to activate the integrin;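 active = primary inhibition of 50% or more at 10 µM, then 40% or more on retest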
CYP2C19 inhib: inhibitors of human CYP2C19. CYP2C19 Supersomes, luciferin-H EGE luminescence, 30 min. inhibition, % at 5 µM. actives 21% (n = 96,000). P33261;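 active = CYP2C19 inhibition above a set limit at 5 µM in the primary screen, cut at about 50% in these data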;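 note: plate controls were negative control wells for no effect and 2.5 mM tranylcypromine positive control for full effect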
Target sequence (P33261 whole entry, looked up): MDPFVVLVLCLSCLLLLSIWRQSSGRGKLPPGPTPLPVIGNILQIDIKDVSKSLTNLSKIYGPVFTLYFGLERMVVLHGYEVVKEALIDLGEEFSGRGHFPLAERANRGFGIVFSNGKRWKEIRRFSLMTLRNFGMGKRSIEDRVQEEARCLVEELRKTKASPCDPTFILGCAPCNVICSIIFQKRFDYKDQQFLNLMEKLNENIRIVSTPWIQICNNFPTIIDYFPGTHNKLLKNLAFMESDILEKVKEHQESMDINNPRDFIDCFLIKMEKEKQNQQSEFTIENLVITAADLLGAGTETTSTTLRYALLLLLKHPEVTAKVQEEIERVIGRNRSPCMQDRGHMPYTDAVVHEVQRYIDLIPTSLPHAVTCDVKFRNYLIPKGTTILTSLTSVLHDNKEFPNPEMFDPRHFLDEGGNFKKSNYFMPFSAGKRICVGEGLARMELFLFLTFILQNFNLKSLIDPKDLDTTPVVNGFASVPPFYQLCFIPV
CD11b adhes enh: enhancers of human CD11b/CD18 binding to fibrinogen. P05107+P11215. K562 CD11b/CD18 adhesion to fibrinogen, ATPlite luminescence. activation, % at 10 µM. actives 0.07% (n = 93,000);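 active = 10 µM primary screen giving 50% or more activity, confirmed by 40% or more on retest at that dose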
CYP2C19 activ: activators of human cytochrome P450 2C19; recombinant CYP2C19, luciferin-H EGE luminescence; active compounds read high; 0 = fully inhibited enzyme, 1 = untreated enzyme; 96,000 tested, under 10 active; P33261; AID 1025; activation factor at 5 µM;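 active = activation factor of at least 2 at 5 µM in the primary screen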;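 note: 0 = wells with 2.5 mM tranylcypromine and 1 = vehicle-only wells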
CYP2C9 act: activators of human CYP2C9 | P11712 | recombinant CYP2C9, luciferin-H conversion, luminescence; active compounds read high; factor 1 = untreated enzyme, 0 = blocked | activation factor at 5 µM | actives 1.4% (n = 96,000);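 active = activation factor of 2 or more for CYP2C9 at a 5 µM dose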;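 note: 0 = sulfaphenazole-blocked wells and 1 = vehicle-only wells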
CYP2C9 inhib: inhibitors of human CYP2C9. CYP2C9 Supersomes, luciferin-H conversion, luminescence. AID 777. actives 20% (n = 96,000). inhibition, % at 5 µM;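 active = blocking of liver enzyme CYP2C9 beyond about 50% at 5 µM, limit read from the data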
Starred values were filed as active, the others as inactive; . = no result given.

SMILES	Mac1 fbg inh	CYP2C19 inhib	CD11b adhes enh	CYP2C19 activ	CYP2C9 act	CYP2C9 inhib
COc1ccc(Cl)cc1NC(=O)CCc1ccccc1	-6.9	82.9*	-1.2	0.2	3*	-204.7
CCCOc1ccc(-c2nc(=S)[nH][nH]2)cc1	-14.9	12.6	-1.4	0.9	0.8	24.8
COc1ccc(-n2c(C)cc(C=O)c2C)cc1Cl	.	59.1*	.	0.4	0.8	16.0
CCSc1nnc(NC(=O)C(C)(C)C)s1	-27.4	52.3*	-4.0	0.5	0.6	36.1
CN1C(=O)C(O)(C2COC(C)(C)CC2=O)c2cc(Br)ccc21 (centres undefined)	1.2	54.5*	5.1	0.5	1	-4.7
O=C(NCc1ccc2c(c1)OCO2)C1CCN(Cc2cnn(-c3ccccc3)c2-n2cccc2)CC1	13.8	33.2	-1.0	0.7	0.5	51.4*
COc1ccc(CCNC(=O)COC(=O)c2cnc(C)cn2)cc1OC	-2.6	0.1	-6.5	1	1	-3.3
Cc1cc(C(F)(F)F)n2nc(-c3cnn(C)c3C(F)(F)F)c(Cl)c2n1	.	51.2*	.	0.5	0.3	72.1*
Cc1ccc(CNC(=O)C2CCN(S(=O)(=O)c3c(C)noc3C)CC2)cc1	-5.7	-7.7	-4.9	1.1	1.1	-14.1
CCN1CCN(S(=O)(=O)c2cc(OCC(=O)NC3CCCCC3)c(C)cc2Cl)CC1	58.5*	32.7	-5.3	0.7	0.4	56.4*
CCc1nnc(NC(=O)C2COc3ccccc3O2)s1 (centres undefined)	0.5	14.5	-0.1	0.9	0.4	55.8*
CCOC(=O)CSc1nnc(Cn2nnc(-c3ccccc3)n2)n1C	8.2	10.1	2.1	0.9	1	2.8
CC(C)CC(=O)Nc1ccc(S(=O)(=O)NCc2ccco2)cc1	1.5	-6.7	0.8	1.1	0.5	45.6
CC(C)Nc1nc(Oc2cccc(Cl)c2Cl)cc(C(F)(F)F)n1	.	71.4*	.	0.3	0.7	29.7
Nc1nonc1-c1nc2ccccc2n1Cc1ccc(Cl)cc1	-1.4	74.7*	-2.8	0.3	0.5	53.1*
CCN(CC)c1ccc(NC(=O)c2cccnc2)cc1	-3.2	36.5	0.0	0.6	0.8	22.2
CNS(=O)(=O)c1cc(C(=O)NCc2ccco2)ccc1Cl	11.4	-21.5	-2.8	1.2	1.6	-55.5
O=C(CSCc1cccc(Cl)c1)N/N=C/c1ccc(OCC(=O)N2CCCCC2)cc1	.	59.2*	.	0.4	0.4	57.1*
COc1ccc(CCNC(=O)c2nnc(Cc3ccc(Cl)cc3)o2)cc1OC	5.5	14.7	0.0	0.9	0.5	46.4
CCOC(=O)N1CCN(C(=O)CNCc2cccs2)CC1	.	19.2	.	0.8	0.9	11.3
C=CCSC1=C(C#N)C(c2ccccc2OCC)C(C#N)C(=O)N1 (centres undefined)	19.3	55.3*	-2.3	0.4	0.5	53.7*
CCOc1ccc(C(C(=O)NC2CCCC2)N(Cc2ccccc2)C(=O)c2nsc(Cl)c2Cl)cc1 (centres undefined)	1.9	7.8	4.6	0.9	0.8	25.0
O=C(CCc1ccc(S(=O)(=O)N2CCOCC2)cc1)NCCCN1CCCC1=O	-6.1	10.7	0.6	0.9	0.9	8.0
CC(=O)c1sc(NC(=O)C2(F)C(F)(F)C(F)(F)C(F)(F)C(F)(F)C2(F)F)nc1C	102.1*	-6.0	-10.1	1.1	0.2	84.8*
O=C(Cn1cnc2ccccc21)N/N=C/c1ccccc1[N+](=O)[O-]	5.1	.	5.0	.	.	.
CC1(C)CN(O)CCN1O	0.1	.	2.3	.	.	.
Cc1ccc(C(=O)NCC(=O)Nc2ccccc2C(F)(F)F)cc1	-1.0	.	4.4	.	.	.
Cc1ccc(OCCNS(=O)(=O)c2cccs2)cc1	6.4	100.1*	-1.3	0	0.2	84.7*
CCN(CC)S(=O)(=O)c1cc(C(=O)NC2CCCCC2)ccc1C	5.7	42.8	-1.3	0.6	0.4	64.9*
CCOC(=O)N1CCN(C(=O)c2ccc(Cl)c(S(=O)(=O)Nc3ccccc3)c2)CC1	-2.7	34.8	2.2	0.7	0.2	79.7*
